In all, about 360,000 compounds went through this assay and about 1,800 (0.5%) were called active.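 The calls were made as follows: active = mean inhibition of at least 75% with every replicate also reaching 75%; inconclusive = mean inhibition at least 75% but some replicate below; inactive = mean inhibition below 75%.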 Only a selection was taken, and actives are over-represented in it overall.
experiment: Shn3 3'UTR reporter decrease in osteoblasts – cell-based, Clone20 osteoblasts, firefly luciferase, set 2, Schnurri-3 inhibitor project, primary screen (AID 588674); details: Clone20 osteoblast Shn3 3'UTR firefly luciferase, 24 h; at 12.5 µM; stronger effect = higher value;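 also: 0% = median of neutral control wells and 100% = pilot-screen positive control compound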

**Q.** For `Cc1cccc(NC(=O)c2nc(S(=O)(=O)Cc3ccccc3)ncc2Cl)c1`, which inhibition is on record?
**A.** 96.9% (active)

**Q.** Which inhibition does the source give for `Cc1ccc(CS(=O)(=O)c2ncc(Cl)c(C(=O)Nc3nnc(C)s3)n2)cc1` here?
**A.** 98.8% (active)

**Q.** With `COc1ccc(CC(N)c2csc(NC(=O)Nc3ccc(C(C)C)cc3)n2)cc1` (configuration not stated) as the molecule, how does the inhibition read?
**A.** 96.6% (active)

**Q.** With `CCCOc1ccc(F)cc1-c1cc(C(=O)Nc2ccc(F)cc2)[nH]n1` as the molecule, how does the inhibition read?
**A.** 20% (inactive)

**Q.** Which inhibition does the source give for `COCCNS(=O)(=O)c1cc(Br)ccc1OC` here?
**A.** -12.3% (inactive)

**Q.** With `Cn1c2c(c(=O)n(C)c1=O)C1c3ccccc3OCC1C(C)(C)O2` (configuration not stated) as the molecule, how does the inhibition read?
**A.** -0.463% (inactive)

**Q.** With `O=C(CCl)Nc1cccc(CP(=O)(c2ccccc2)c2ccccc2)c1` as the molecule, how does the inhibition read?
**A.** -0.336% (inactive)

**Q.** Which inhibition does the source give for `CCCOC(=O)c1[nH]c2c(c1C)C(=O)CC(c1cc(OC)c(OC)c(OC)c1)C2` (configuration not stated) here?
**A.** 83.2% (active)

**Q.** With `O=C(CSc1nc(O)c(Cc2ccccc2)c(=O)[nH]1)Nc1nc2c(s1)CCCC2` as the molecule, how does the inhibition read?
**A.** 8.82% (inactive)

**Q.** Which inhibition does the source give for `O=C(NCCSCc1ccccc1)c1ccc(Cl)c(S(=O)(=O)N2CCOCC2)c1` here?
**A.** 10.8% (inactive)

**Q.** For `CC1CCC(N2CC(=O)N(Cc3ccc4c(c3)OCO4)C(c3ccc(F)cc3)C2=O)CC1` (configuration not stated), which inhibition is on record?
**A.** 7.77% (inactive)

**Q.** For `Cc1cccc2sc(N(CCCN(C)C)C(=O)CCS(=O)(=O)c3ccccc3)nc12`, which inhibition is on record?
**A.** 70.2% (inactive)

**Q.** Which inhibition does the source give for `Cc1ccc(S(=O)(=O)N2C[C@]3(O)C[C@@H]4C(=O)N(c5ccccc5)C(=O)[C@@H]4C[C@]3(OC(=O)NC3CC3)C2)cc1` here?
**A.** 7.81% (inactive)

**Q.** Which inhibition does the source give for `Cc1ccc(C)c(S(=O)(=O)N2CCN(c3ncnc4sccc34)CC2)c1` here?
**A.** 86.3% (active)

**Q.** For `Cc1ccc(-c2cn3cc(C)ccc3n2)cc1`, which inhibition is on record?
**A.** 89% (active)

**Q.** For `COc1ccc(Cc2nnc(SC)[nH]c2=O)cc1`, which inhibition is on record?
**A.** -14% (inactive)

**Q.** Which inhibition does the source give for `N#Cc1c(-c2ccc(F)cc2)cc(C2CC2)nc1SCC(=O)c1cccs1` here?
**A.** -3.6% (inactive)

**Q.** Which inhibition does the source give for `O=C(CSc1c2c(nc3ccc(Cl)cc13)CCCC2)NCc1ccco1` here?
**A.** 89.8% (active)

**Q.** For `COc1cccc(CNC(=O)C(=O)NCCC2CCCCN2S(=O)(=O)c2ccc(C)cc2)c1` (configuration not stated), which inhibition is on record?
**A.** 13.1% (inactive)

**Q.** Which inhibition does the source give for `O=C(NN=Cc1ccc2c(c1)CCC2)c1ccccc1O` here?
**A.** -68.8% (inactive)

**Q.** For `Cc1nc2ccccc2c(C(=O)O)c1-c1ccccn1`, which inhibition is on record?
**A.** -12.3% (inactive)

**Q.** Which inhibition does the source give for `Cc1ccc(NC(=S)N2CCCC(c3ccccc3)=N2)cc1` here?
**A.** 20.9% (inactive)

**Q.** With `COc1cc(OC)cc(C(=O)NC2CCN(C(=O)N3c4ccccc4Sc4ccccc43)CC2)c1` as the molecule, how does the inhibition read?
**A.** 38.1% (inactive)

**Q.** For `Cc1cc(N)n2nc(-c3ccc(C(C)(C)C)cc3)cc2n1`, which inhibition is on record?
**A.** -5.54% (inactive)

**Q.** Which inhibition does the source give for `COc1cc(C(=O)OCCCN2CCOCC2)cc(OC)c1OC` here?
**A.** 8.18% (inactive)

**Q.** With `CC1CN(c2nc(-c3ccccc3)nnc2-c2ccccc2)CC(C)O1` (configuration not stated) as the molecule, how does the inhibition read?
**A.** 21% (inactive)

**Q.** With `COc1ccc(NC(=O)C2Cc3c(-c4cccc(NC(C)=O)c4)ccnc3O2)cc1OC` (configuration not stated) as the molecule, how does the inhibition read?
**A.** 47.1% (inactive)

**Q.** Which inhibition does the source give for `O=C(Cn1cc(C(=O)C2CC2)c2ccccc21)Nc1ccccc1Cl` here?
**A.** 87.4% (active)

**Q.** Which inhibition does the source give for `COC(=O)CC(CC(=O)OC)n1cccc1` here?
**A.** -11.6% (inactive)

**Q.** For `N#Cc1c(-c2ccccc2)nc(SCc2cccc(C(F)(F)F)c2)[nH]c1=O`, which inhibition is on record?
**A.** -18.7% (inactive)

**Q.** Which inhibition does the source give for `O=C(N/N=C/c1ccccc1O)C1CCCC1` here?
**A.** 26.7% (inactive)

**Q.** Which inhibition does the source give for `O=C(O)CSc1nccn1-c1cccc(Cl)c1` here?
**A.** -5.11% (inactive)

**Q.** Which inhibition does the source give for `Cn1cc(CN2CCCC(CO)C2)c(-c2ccc(Oc3ccccc3)cc2)n1` (configuration not stated) here?
**A.** 6.06% (inactive)

**Q.** Which inhibition does the source give for `O=C(NCc1ccco1)C1(c2ccc(Cl)cc2)CCCC1` here?
**A.** -21.5% (inactive)

**Q.** With `Cc1cc(=O)oc2cc(OC(C)C(=O)Nc3ccc(N4CCOCC4)cc3)ccc12` (configuration not stated) as the molecule, how does the inhibition read?
**A.** 10% (inactive)

**Q.** For `C[C@H](C(=O)CC(=O)OC(C)(C)C)[C@H](O)c1ccc(C(F)(F)F)cc1`, which inhibition is on record?
**A.** -13.2% (inactive)

**Q.** With `CCn1c(/C=C/c2ccc([N+](=O)[O-])o2)nc2ccccc2c1=O` as the molecule, how does the inhibition read?
**A.** 97.2% (active)

**Q.** With `CCCCN1CC(N2CCN(Cc3cccc(C)c3)CC2)CS1(=O)=O` (configuration not stated) as the molecule, how does the inhibition read?
**A.** 4.01% (inactive)

**Q.** With `Cn1nccc1C(=O)NC1CCCc2c1cnn2-c1ccc(F)cc1F` (configuration not stated) as the molecule, how does the inhibition read?
**A.** 77.1% (inactive)

**Q.** For `OCCCNc1nccc(-c2cc(Nc3cccc(Cl)c3)ncn2)n1`, which inhibition is on record?
**A.** 96.3% (active)

**Q.** For `COc1ccc(CCNC(=O)CN(C)S(=O)(=O)c2ccc3nc(C)sc3c2)cc1OC`, which inhibition is on record?
**A.** -10.6% (inactive)

**Q.** Which inhibition does the source give for `COc1cc(F)ccc1-c1cc(C(=O)NCC2CCCCC2)[nH]n1` here?
**A.** -10.1% (inactive)

**Q.** Which inhibition does the source give for `O=C(N/N=C\c1ccc(Br)cc1)c1ccc(Cn2cccn2)o1` here?
**A.** -11.5% (inactive)

**Q.** Which inhibition does the source give for `COc1ccc(S(=O)(=O)N2CCCCCC2)cc1NC(=O)Cc1ccc(OC)c(OC)c1` here?
**A.** 6.94% (inactive)

**Q.** For `C=CCn1c(COc2cccc3cccnc23)nnc1SCC(=O)OC`, which inhibition is on record?
**A.** 0.069% (inactive)

**Q.** Which inhibition does the source give for `C=CCn1c(C)cc(C2=NNC(=NCC)SC2)c1C` here?
**A.** 91% (active)

**Q.** For `CCOC(=O)/C(=N\Nc1ccccc1[N+](=O)[O-])c1csc(Nc2ccccc2)n1`, which inhibition is on record?
**A.** -7.96% (inactive)

**Q.** Which inhibition does the source give for `O=C(NCc1cccs1)c1ccc2c(c1)ncn2C1CCCC1` here?
**A.** -25.6% (inactive)

**Q.** Which inhibition does the source give for `COC(=O)c1sccc1-n1cccc1C(=O)C(=O)N1CCCCC1` here?
**A.** 2.95% (inactive)

**Q.** Which inhibition does the source give for `CCNC(=S)N1CCN(c2ncccn2)CC1` here?
**A.** -18.4% (inactive)

**Q.** For `COc1cccc(/C=N/Nc2ncc(C(F)(F)F)cc2Cl)c1O`, which inhibition is on record?
**A.** 89.9% (active)

**Q.** Which inhibition does the source give for `CN(C)S(=O)(=O)c1ccc(C(=O)NCC(C)(C)N2CCOCC2)cc1` here?
**A.** 23% (inactive)

**Q.** With `CC1=NNC(=O)C1CCC(=O)N/N=C\c1cccc(Cl)c1` (configuration not stated) as the molecule, how does the inhibition read?
**A.** -5.12% (inactive)

**Q.** For `COc1ccc(C)cc1-n1nnnc1SCC(=O)c1cc(C)n(Cc2ccco2)c1C`, which inhibition is on record?
**A.** 3.21% (inactive)

**Q.** Which inhibition does the source give for `CC(CN1CCCCC1)OC(=O)c1ccccc1Cl` (configuration not stated) here?
**A.** -3.13% (inactive)

**Q.** With `CC(OC(=O)c1cccnc1Cl)C(=O)NC1CCCCC1` (configuration not stated) as the molecule, how does the inhibition read?
**A.** -10.8% (inactive)

**Q.** With `Cc1cccc(CN2CCC(CNC(=O)Nc3ccc(F)c(Cl)c3)CC2)c1` as the molecule, how does the inhibition read?
**A.** 31.4% (inactive)
